# TDP1 cell CPT = qHTS for Inhibitors of human tyrosyl-DNA phosphodiesterase 1 (TDP1): qHTS in cells in presence of CPT; Potency, µM (doses to about 46.2 µM), inactives show at the top dose activity change, negative = growth inhibition, most hits filed as inhibitors; AID 686979, 2013; hit rate 12% among 420,000; chicken DT40 Tdp1-/-;hTDP1 cells + 20 nM CPT, ATP luminescence, 48 h; also: nearly all actives have a fitted effect of over 55% in size
#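 Chicken DT40 Tdp1-/- cells stably complemented with human TDP1 were seeded at 400 cells/well in medium containing 20 nM camptothecin, exposed to pin-transferred compounds, and grown at 37 °C for at least 48 hr. Viability was read as ATP luminescence.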
# KB-V1 MDR tox = qHTS assay for MDR1-selective chemotherapeutics: Primary screen using the drug-selected MDR subline cells KB-V1 | KB-V1 MDR cells viability, CellTiter-Glo, 72 h | Potency, µM (doses to about 46.1 µM), actives largely listed as cytotoxic | hit rate 3.4% among 400,000 | AID 1347076, 2019; also: nearly all actives have a fitted effect of over 60% in size
#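 Luminescent ATP read-out (CellTiter-Glo, 10 min) measures survival of drug-selected KB-V1 MDR cells after 72 h, 37 degrees C compound exposure. Medium: phenol-red-free DMEM, 10% FBS. Values from fitted concentration-response curves.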
# TDP1 cell noCPT = qHTS for Inhibitors of human tyrosyl-DNA phosphodiesterase 1 (TDP1): qHTS in cells in absence of CPT | Potency, µM (titrated, usually from 46.2 µM), for the others: at the highest dose activity change, negative = growth inhibition, hits mostly inhibitors | DT40 Tdp1-/- hTDP1 cells, no CPT, ATP luminescence, 48 h | hit rate 15% among 420,000; also: nearly all actives have a fitted effect of over 55% in size
#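 Readout: luminescence from CellTiter-Glo after 30 min in the dark at RT. Cells: DT40 Tdp1-/- with stable hTDP1, 400/well. Exposure: compounds alone, ≥48 hr, 37 °C.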
# KB-3-1 cytotox = qHTS assay for MDR1-selective chemotherapeutics: Primary screen using the parental adenocarcinoma cell KB-3-1. KB-3-1 viability, CellTiter-Glo ATP luminescence, 72 h. Potency, µM (top dose mostly 46.1 µM), most hits filed as cytotoxic. hit rate 1.4% among 400,000; also: nearly all actives have a fitted effect of over 60% in size
#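 Cytotoxicity measured as CellTiter-Glo luminescence after 72 h at 37 C. Compound titrations were pinned onto drug-naive KB-3-1 parental adenocarcinoma cells grown in DMEM with 10% FBS, and normalized data fitted to concentration-response curves.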
# HT1080NT lethal = qHTS for induction of synthetic lethality in tumor cells producing 2HG: qHTS for the HT-1080-NT fibrosarcoma cell line | HT-1080-NT fibrosarcoma viability, CellTiter-Glo ATP luminescence, 48 h | Potency, µM (highest dose often 46.1 µM), inactives show top-dose activity, negative = less viability, most hits filed as cytotoxic | hit rate 1.6% among 360,000;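 also: NT is the 2HG producing partner of a matched IDH1 knockdown line; 0% = DMSO-treated cells and -100% = media-only wells without cells; nearly all actives have a fitted effect of over 55% in size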
#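 Viability by CellTiter-Glo luminescence after 48 h compound exposure at 37C of HT-1080-NT cells (750/well, RPMI, 5% FBS). % activity scaled between DMSO wells and medium-only wells, then curve-fitted and categorized by curve class.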
# HT1080 IDH1KD tx = qHTS for induction of synthetic lethality in tumor cells producing 2HG: qHTS for the HT-1080-IDH1KD cell line; AID 686971, 2013; hit rate 2% among 360,000; Potency, µM (top dose mostly 46.1 µM), for the others: top-dose activity, negative = toxicity, hits mostly cytotoxic; HT-1080 IDH1 knockdown viability, ATP luminescence, 48 h;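 also: 0% = DMSO wells and -100% = cell-free medium wells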
#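 In this qHTS, HT-1080 cells depleted of IDH1 are exposed for 48 h at 37 °C to compound titrations. Toxicity is scored from CellTiter-Glo luminescence, with DMSO as full viability and medium alone as none.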
# * marks the source's active call; other numbers are inactive results; i = inactive; ? = inconclusive; . = not tested or not shown; [ ] = another dose, or the depositor's remark. The list is not random: actives were taken first. Their share in the collection is about 19%. Calls follow the shape of the dose curve; as a rule, active = well fitted curve in the direction sought with a large enough effect; inconclusive = small, poorly fitted or top-dose-only effect, or another doubt; inactive = no such curve, though single readings can be large; an effect the other way counts as inactive or inconclusive. Unless noted, % is scaled to controls: 0 for no effect and ±100 for the full control effect; potency is read from the fitted curve at half-maximal effect.
SMILES,TDP1 cell CPT,KB-V1 MDR tox,TDP1 cell noCPT,KB-3-1 cytotox,HT1080NT lethal,HT1080 IDH1KD tx
Cc1ccccc1OCC(=O)NCC(=O)OCc1ccc2ccccc2c1,?,i,15.8µM*,i,.,.
C=CCn1c(SCC(=O)NCc2cccs2)nnc1C1CCCCC1,?,i,?,i,6.0%,8.8%
CC[C@]12c3[nH]c4ccc(Cl)cc4c3CCN1C(=O)[C@@H](CC(=O)NCCC1=CCCCC1)C[C@@H]2C(=O)N1CCN(C(=O)C2CC2)CC1,?,i,25.9µM*,i,-6.1%,-0.1%
CC(=O)Nc1ccccc1NC(=O)C/C(C)=N/NC(=O)C(=O)N1CCCCC1,1.2%,i,-1.7%,i,0.3%,1.6%
Cc1ccc(NC(=O)Nc2nc3ccc(S(C)(=O)=O)cc3s2)cc1,2.9%,i,-5.2%,i,1.2%,-3.7%
CCOc1cc(/C=N/NC(N)=S)cc(Br)c1OCc1ccccc1C,5.8µM*,i,16.4µM*,i,-22.8%,-14.4%
Cc1ccc(NC(=O)CSc2nnc(-c3cc4occc4n3C)n2-c2ccccc2C)c(C)c1,?,.,18.4µM*,.,.,.
COc1ccc(Cn2c(C(=O)O)c(CNCCc3cccs3)c3ccc(C)cc32)cc1,?,i,23.1µM*,i,.,.
CN(C(=O)COC(=O)COc1ccc(Cl)cc1Cl)c1c(N)n(Cc2ccccc2)c(=O)[nH]c1=O,-8.3%,i,-2.2%,i,1.2%,4.8%
CCN(CC(=O)Nc1cccc(OC)c1)C(=O)c1cnc(Cl)c(Cl)c1,-11.3%,i,?,i,-3.2%,0.5%
CCOC(=O)c1cc(-c2ccc(F)cc2)n(CCC(=O)Nc2nc3ccc(OC)cc3s2)c1C,18.4µM*,?,16.4µM*,i,.,.
O=C(c1cc(-c2ccccc2Cl)nc2ccccc12)N1CCN(c2ccccc2O)CC1,18.4µM*,?,?,i,0.5%,13.4%
O=C(COc1ccccc1Cl)N1CCN(c2ccc([N+](=O)[O-])c(N3CCCCC3)c2)CC1,?,20.6µM*,23.1µM*,i,-1.8%,18.0%
CCc1noc(C)c1C(=O)OCC(=O)c1ccc(NC(C)=O)cc1F,?,i,20.6µM*,i,-1.2%,-3.0%
Cc1ccc(NC(=O)C(NS(=O)(=O)c2ccc3c(c2)CCC(=O)N3)c2ccccc2)cc1C (configuration not stated),?,i,13µM*,i,.,.
O=C(c1cccnc1)N1CCC2CC1c1c(Cl)cccc12 (configuration not stated),2.2%,i,-67.2%,i,6.6%,5.4%
COc1ccccc1-c1noc(-c2ccc(NCC3CCCO3)c([N+](=O)[O-])c2)n1 (configuration not stated),18.4µM*,i,8.2µM*,i,.,.
CCCCNc1c(-c2cccc(OC)c2)nc2nc(C)cc(C)n12,18.4µM*,?,16.4µM*,i,-29.4%,-1.8%
COc1ccc(OC)c(CNc2ncc(-c3cccc([N+](=O)[O-])c3)n2C)c1,16.4µM*,i,?,i,-4.0%,-1.9%
CN(C)c1ccc(/C=C2\c3ccccc3C(=O)N2c2ccccc2)cn1,9.2µM*,?,-19.9%,?,15.0%,4.2%
COc1cc(NC(=O)COc2ccccc2C)ccc1NC(=O)c1ccco1,-3.2%,i,-3.4%,i,-20.2%,-12.0%
CN(C)c1ccc(NC(=O)Nc2ccc3c(c2)c(=O)n(C)n3Cc2ccc(Cl)cc2)cc1,?,i,?,i,?,-20.5%
CCOc1ccc(S(=O)(=O)/N=C(/Nc2ccc(OC)cc2)c2ccccc2)cc1,-1.4%,?,-28.8%,i,4.6%,2.5%
COc1ccc(-c2nn(-c3ccccc3)cc2/C=N/NC(=O)c2ccc(Br)o2)cc1,20.6µM*,?,20.6µM*,?,-15.1%,-29.6%
Cc1ccc2c(c1)N(CC(=O)Nc1ccccc1C(F)(F)F)C(=O)c1cccnc1O2,?,i,?,i,.,.
SMILES,TDP1 cell CPT,KB-V1 MDR tox,TDP1 cell noCPT,KB-3-1 cytotox,HT1080NT lethal,HT1080 IDH1KD tx
COc1cc(/C=N/n2c(SC)nnc(C(C)(C)C)c2=O)ccc1O,4.6%,i,-2.6%,i,3.1%,1.1%
CN1CCN(S(=O)(=O)c2ccc(N3CCN(C(c4ccccc4)c4ccccc4)CC3)nc2)CC1,?,i,16.4µM*,?,7.4%,?
CCOC(=O)c1c(-c2ccc(OC)cc2)csc1NC(=O)CCN1CCOCC1,?,i,18.4µM*,i,-7.3%,-1.8%
CCn1c(C)c(C(=O)c2ccccc2)c(C#N)c1C(=O)O,?,i,-0.3%,i,-1.6%,-3.5%
CSc1n[nH]c(-c2sccc2OCc2ccc(C)cc2)n1,-27.5%,16.4µM*,-17.3%,i,-2.1%,7.2%
Cc1ccc(CN2CCC(CNC(=O)c3cnn(-c4ccccc4)c3C3CCN(C(=O)OC(C)(C)C)CC3)CC2)cc1,14.6µM*,i,14.6µM*,i,.,.
Cc1nc(C(=O)Nc2cccc(Cl)c2Cl)nn1-c1cc(OC(C)C)c(Cl)cc1Cl,-20.6%,?,?,i,-1.7%,0.1%
COc1ccccc1C(=O)N/C(=C\c1ccc(Br)cc1)C(=O)NCC(=O)O,5.3%,i,-11.6%,i,1.1%,-3.5%
O=C(N/N=C/c1ccncc1)c1cccc(S(=O)(=O)Nc2ccc(Cl)cc2)c1,5.2%,i,37.4%,i,-0.8%,?
Cn1cnc2cc(NCc3ccccc3Cl)ccc21,-18.2%,i,-16.5%,i,-9.1%,-6.8%
CC(C)(CO)NC(=O)Nc1ccc(Cl)c(Cl)c1,21.4%,i,-15.3%,i,1.9%,0.0%
O=Cc1ccc(-c2cc(Cl)ccc2Cl)[nH]1,1.6%,i,-11.2%,i,-6.5%,7.5%
Cc1ccc2sc(NNC(=O)c3cc(=O)c4ccccc4o3)nc2c1C,29.1µM*,i,?,?,-8.2%,-22.2%

# Screens (PubChem)
